Experimental data reported in PubChem BioAssay (NCATS).
Results filed as inconclusive are left out. Active and inactive are the calls of the source. Calls follow the shape of the dose curve; as a rule, active = well fitted curve in the direction sought with a large enough effect; inconclusive = small, poorly fitted or top-dose-only effect, or another doubt; inactive = no such curve, though single readings can be large; an effect the other way counts as inactive or inconclusive.

Experiments:
[1] = biological target: Rap guanine nucleotide exchange factor 3 (Homo sapiens) (UniProt O95398); assay: Confirmatory qHTS for agonist of cAMP-regulated guanine nucleotide exchange factor 3 (EPAC1) (AID 1645881);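 also: EPAC1 catalysed release of BODIPY-GDP from Rap1B seen as fluorescence loss; 100% = effect of cAMP agonist control; nearly all actives have a fitted effect of over 75% in size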
[2] = biological target: Rap guanine nucleotide exchange factor 4 (Homo sapiens) (UniProt Q8WZA2); assay: Confirmatory qHTS for agonist of cAMP-regulated guanine nucleotide exchange factor 4 (EPAC2) (AID 1645884);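 also: nucleotide exchange releases bodipy-GDP from Rap1 and this lowers its fluorescence; % is scaled to controls: 0 for no effect and ±100 for the full control effect; nearly all actives have a fitted effect of over 65% in size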
[3] = biological target: Rap guanine nucleotide exchange factor 4 (Homo sapiens) (UniProt Q8WZA2); assay: Confirmatory qHTS for antagonist of cAMP-regulated guanine nucleotide exchange factor 4 (EPAC2) (AID 1645885); also: % is scaled to controls: 0 for no effect and ±100 for the full control effect; nearly all actives have a fitted effect of over 25% in size
[4] = biological target: Rap guanine nucleotide exchange factor 3 (Homo sapiens) (UniProt O95398); assay: Counterscreen qHTS for agonist of cAMP-regulated guanine nucleotide exchange factor 3 (EPAC1) (AID 1645889); also: % of control where 0% means no effect; nearly all actives have a fitted effect of over 40% in size
In short: (§1)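 Rap1B–BODIPY-GDP (250 nM) with 50 uM GDP; compounds pin-transferred to 9.74 nM–152 uM final (activator) or from 7.32 nM upwards (inhibitor). Fluorescence Ex/Em 480/540 nm read at 5 and 30 min, then after adding cAMP or buffer, at room temperature.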

[5] = biological target: Rap guanine nucleotide exchange factor 3 (Homo sapiens) (UniProt O95398); assay: Counterscreen qHTS for antagonist of cAMP-regulated guanine nucleotide exchange factor 3 (EPAC1) (AID 1645888);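 also: fluorescence loss as bound BODIPY-GDP is released from Rap1B; % of control where 0% means no effect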
In short: as §1

Rap guanine nucleotide exchange factor 4 (Homo sapiens), sequence (Q8WZA2 whole entry, looked up): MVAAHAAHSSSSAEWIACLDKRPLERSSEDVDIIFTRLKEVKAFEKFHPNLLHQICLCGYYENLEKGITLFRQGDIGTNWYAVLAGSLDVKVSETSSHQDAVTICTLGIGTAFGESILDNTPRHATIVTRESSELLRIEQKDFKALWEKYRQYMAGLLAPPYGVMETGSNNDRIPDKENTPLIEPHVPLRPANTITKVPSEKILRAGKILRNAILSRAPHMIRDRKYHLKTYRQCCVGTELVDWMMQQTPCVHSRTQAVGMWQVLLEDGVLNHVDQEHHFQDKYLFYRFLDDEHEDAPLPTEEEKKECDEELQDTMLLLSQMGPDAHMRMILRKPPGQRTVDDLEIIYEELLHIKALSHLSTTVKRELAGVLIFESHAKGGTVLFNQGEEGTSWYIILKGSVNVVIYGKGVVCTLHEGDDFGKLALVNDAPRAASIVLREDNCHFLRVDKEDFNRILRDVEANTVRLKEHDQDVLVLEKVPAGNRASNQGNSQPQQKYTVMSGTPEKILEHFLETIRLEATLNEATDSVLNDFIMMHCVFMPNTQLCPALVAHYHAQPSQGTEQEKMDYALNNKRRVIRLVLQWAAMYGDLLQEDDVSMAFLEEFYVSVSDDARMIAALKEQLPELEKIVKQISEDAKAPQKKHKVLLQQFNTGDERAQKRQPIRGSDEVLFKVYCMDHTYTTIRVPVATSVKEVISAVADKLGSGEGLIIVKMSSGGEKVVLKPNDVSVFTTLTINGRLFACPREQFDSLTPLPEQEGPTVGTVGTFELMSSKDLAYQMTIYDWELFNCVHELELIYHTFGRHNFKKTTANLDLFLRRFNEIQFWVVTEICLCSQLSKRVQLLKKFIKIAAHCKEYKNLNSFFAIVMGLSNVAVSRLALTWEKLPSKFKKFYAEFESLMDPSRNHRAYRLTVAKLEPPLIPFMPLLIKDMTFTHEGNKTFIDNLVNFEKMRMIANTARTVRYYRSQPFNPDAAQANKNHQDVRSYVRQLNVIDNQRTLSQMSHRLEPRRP
Rap guanine nucleotide exchange factor 3 (Homo sapiens), sequence (O95398 whole entry, looked up): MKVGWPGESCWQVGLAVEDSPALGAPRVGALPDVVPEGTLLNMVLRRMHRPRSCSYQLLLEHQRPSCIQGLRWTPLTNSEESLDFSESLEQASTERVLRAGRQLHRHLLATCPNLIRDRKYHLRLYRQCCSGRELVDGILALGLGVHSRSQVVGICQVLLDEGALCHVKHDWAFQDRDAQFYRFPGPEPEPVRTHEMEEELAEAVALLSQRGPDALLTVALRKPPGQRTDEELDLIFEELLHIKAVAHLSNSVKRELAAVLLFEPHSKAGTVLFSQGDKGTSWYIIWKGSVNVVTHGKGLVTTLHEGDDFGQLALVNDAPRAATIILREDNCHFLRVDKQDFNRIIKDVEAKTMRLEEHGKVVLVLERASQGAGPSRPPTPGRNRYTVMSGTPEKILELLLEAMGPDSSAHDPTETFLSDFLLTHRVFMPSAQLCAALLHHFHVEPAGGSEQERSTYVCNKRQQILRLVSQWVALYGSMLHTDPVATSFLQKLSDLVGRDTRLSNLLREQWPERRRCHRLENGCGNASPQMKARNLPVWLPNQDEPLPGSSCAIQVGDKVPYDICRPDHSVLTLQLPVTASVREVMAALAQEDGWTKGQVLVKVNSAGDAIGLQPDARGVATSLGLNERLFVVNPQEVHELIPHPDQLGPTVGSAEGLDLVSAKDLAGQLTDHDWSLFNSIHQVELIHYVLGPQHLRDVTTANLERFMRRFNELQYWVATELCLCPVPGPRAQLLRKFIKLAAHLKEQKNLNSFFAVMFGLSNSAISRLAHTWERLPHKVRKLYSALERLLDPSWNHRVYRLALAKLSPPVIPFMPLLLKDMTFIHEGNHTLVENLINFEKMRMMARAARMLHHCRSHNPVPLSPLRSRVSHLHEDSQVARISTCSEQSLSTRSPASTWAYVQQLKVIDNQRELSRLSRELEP

CN(CC(=O)Nc1ccc(F)cc1)C(=O)COC(=O)C1CCN(c2ccc(C(F)(F)F)cn2)CC1
inactive: Potency [1] | Potency [2] | Potency [3] | Potency [4]

O=C(CN1C(=O)/C(=C2/SC(=S)N(CCS(=O)(=O)O)C2=O)c2ccccc21)Nc1cccc(Br)c1
inactive: Potency [1] | Potency [2] | Potency [5]

O=C1C(O)=C(O)C(=O)c2ccccc21
inactive: Potency [1] | Potency [2] | Potency [5]

O=C(O)c1ccc(N=N/C(=N\Nc2ccc(C(=O)O)cc2)c2ccccc2)cc1
inactive: Potency [1] | activation [2] -13% [at 17.1 µM, percent relative to cAMP agonist control] | activity change, negative = inhibition [5] -1.23% [at 30.8 µM]

CCOC(=O)C1=CCN(S(=O)(=O)c2ccccc2C)C1c1ccc(Cl)c(Cl)c1 (stereo not given)
inactive: Potency [1] | Potency [2] | Potency [5]

CC(C)=CCc1c(O)cc(O)c2c1OC(c1ccc(O)cc1)CC2=O (stereo not given)
inactive: Potency [1] | Potency [2] | Potency [5]

Cc1cc(NC(=O)CS(=O)(=O)c2cn(Cc3cccc(Br)c3)c3ccccc23)no1
inactive: Potency [1] | Potency [2] | Potency [5]

COc1ccccc1[C@@]1(C)ON(c2ccccc2C(F)(F)F)C1=O
inactive: Potency [1] | Potency [2] | Potency [5]

Cc1ccc(/C=N/Nc2cc(C)nc(NCc3ccccc3)n2)cc1
inactive: Potency [1] | Potency [2] | Potency [5]

Oc1ccc(NCc2ccccc2OCc2ccccc2Cl)cc1
inactive: Potency [1] | Potency [2] | Potency [5]

CC(=O)NC(c1ccccc1)c1c(O)ccc2ccccc12 (stereo not given)
inactive: Potency [1] | activation [2] 2.11% [at 17.1 µM, percent relative to cAMP agonist control] | activity change, negative = inhibition [5] -4.37% [at 30.8 µM]

CN(CC(=O)Nc1ccc(F)cc1)C(=O)c1cc(-c2ccco2)nc2ccccc12
inactive: Potency [1] | Potency [2] | Potency [5]

COc1cc(/C=N/NS(=O)(=O)c2ccc3ccccc3c2)ccc1OCc1ccc(C(=O)O)cc1
inactive: Potency [1] | Potency [2] | Potency [5]

CCOC(=O)C1=C(C)N=c2s/c(=C/c3ccc(OCC(=O)O)cc3)c(=O)n2C1c1ccc(F)cc1 (stereo not given)
inactive: Potency [1] | Potency [2] | Potency [5]

FC(F)(F)C1=Nc2cccc3cccc(c23)N1
inactive: Potency [1] | Potency [2] | Potency [5]

Cc1cc(C)c(Cn2cnc3ccccc32)c(C)c1
inactive: Potency [1] | Potency [2] | Potency [5]

COCCNc1nc(Oc2cccc(F)c2)c2sccc2n1
inactive: Potency [1] | Potency [2] | Potency [5]

CCN1CCN(c2ccc(S(=O)(=O)N3CCCCC3)cc2NC(=O)c2ccc([N+](=O)[O-])s2)CC1
inactive: Potency [1] | Potency [2] | Potency [5]

C/C(=N/NS(=O)(=O)c1ccc(C(C)(C)C)cc1)c1ccc2c(c1)OCO2
inactive: Potency [1] | activation [2] 7.62% [at 17.1 µM, percent relative to cAMP agonist control] | activity change, negative = inhibition [5] -17.7% [at 30.8 µM]

Cc1nc2c(OCc3ccc(C(F)(F)F)cc3)cccn2c1N(C)Cc1cccs1
inactive: Potency [1] | Potency [2] | Potency [5]

CC(C)n1nccc1N(Cc1ccc(Cl)cc1)S(=O)(=O)c1ccccc1
inactive: Potency [1] | Potency [2] | Potency [5]

COc1ccc(-c2sc3ccc(OC)cc3c2C#CCCO)cc1
inactive: Potency [1] | Potency [2] | Potency [5]

O=C(NC1CC1)C1CCN(S(=O)(=O)c2cc([N+](=O)[O-])ccc2Cl)CC1
inactive: Potency [1] | Potency [2] | Potency [5]
